Laboratory results from PubChem BioAssay AID1159580 (chemical genetic matrix, 2015).
Screen size: about 5,500 compounds; about 2,000 (36%) were called active. About 18% were inconclusive and are not listed. Cut-off read from the data, not from the text of the source: active = normalized growth mostly below about 0.91 (no sharp cut-off); inconclusive = no clear call, values can overlap the other calls; inactive = mostly above about 0.92. This is one part of the list.

Test: chemical genetic growth profiling, strain panel (AID 1159580);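 note: tested at 20 µM; growth read once vehicle control cultures reached saturation at 30 °C; 1 = growth at the plate median or of vehicle wells; lower values mean less growth of the strain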
Conditions: S. cerevisiae deletion strains, growth OD
[1] = locus YAL021C, strain ccr4, stronger effect = lower value
[2] = locus YAL026C, strain drs2, stronger effect = lower value
[3] = locus YAL030W, strain snc1, stronger effect = lower value
[4] = locus YBL061C, strain skt5, stronger effect = lower value
[5] = locus YBR009C, strain hhf1, stronger effect = lower value
[6] = locus YBR023C, strain chs3, stronger effect = lower value
[7] = locus YBR171W, strain sec66, stronger effect = lower value
[8] = locus YBR231C, strain swc5, stronger effect = lower value
[9] = locus YBR279W, strain paf1, stronger effect = lower value
[10] = locus YCL011C, strain gbp2, stronger effect = lower value
[11] = locus YCL016C, strain dcc1, stronger effect = lower value
[12] = locus YCL069W, strain vba3, stronger effect = lower value
[13] = locus YCR088W, strain abp1, stronger effect = lower value
[14] = locus YDL005C, strain med2, stronger effect = lower value
[15] = locus YDL040C, strain nat1, stronger effect = lower value
[16] = locus YDR001C, strain nth1, stronger effect = lower value
[17] = locus YDR069C, strain doa4, stronger effect = lower value
[18] = locus YDR137W, strain rgp1, stronger effect = lower value
[19] = locus YDR159W, strain sac3, stronger effect = lower value
[20] = locus YDR297W, strain sur2, stronger effect = lower value
[21] = locus YDR334W, strain swr1, stronger effect = lower value
[22] = locus YDR335W, strain msn5, stronger effect = lower value
[23] = locus YDR392W, strain spt3, stronger effect = lower value
[24] = locus YEL003W, strain gim4, stronger effect = lower value
[25] = locus YEL037C, strain rad23, stronger effect = lower value
[26] = locus YEL061C, strain CIN8 (second series), stronger effect = lower value
[27] = locus YER015W, strain faa2, stronger effect = lower value
[28] = locus YER016W, strain bim1, stronger effect = lower value
[29] = locus YER111C, strain swi4, stronger effect = lower value
[30] = locus YER155C, strain BEM2 (second series), stronger effect = lower value
[31] = locus YFR010W, strain ubp6, stronger effect = lower value
[32] = locus YGL167C, strain pmr1, stronger effect = lower value
[33] = locus YGL173C, strain kem1, stronger effect = lower value
[34] = locus YGL227W, strain vid30, stronger effect = lower value
[35] = locus YGL240W, strain doc1, stronger effect = lower value
[36] = locus YGL253W, strain hxk2, stronger effect = lower value
[37] = locus YHR013C, strain ard1, stronger effect = lower value
[38] = locus YHR027C, strain rpn1, stronger effect = lower value
[39] = locus YHR030C, strain SLT2, stronger effect = lower value
[40] = locus YHR079C, strain IRE1, stronger effect = lower value
[41] = locus YHR142W, strain chs7, stronger effect = lower value
[42] = locus YJL092W, strain hpr5, stronger effect = lower value
[43] = locus YJL095W, strain BCK1 (second series), stronger effect = lower value
[44] = locus YJL095W, strain BCK1, stronger effect = lower value
[45] = locus YJL115W, strain asf1, stronger effect = lower value
[46] = locus YJL129C, strain trk1, stronger effect = lower value
[47] = locus YJL154C, strain vps35, stronger effect = lower value
[48] = locus YJL164C, strain tpk1, stronger effect = lower value
[49] = locus YJL166W, strain qcr8, stronger effect = lower value
[50] = locus YJL187C, strain SWE1, stronger effect = lower value
[51] = locus YJR066W, strain TOR1, stronger effect = lower value
[52] = locus YKL160W, strain elf1, stronger effect = lower value
[53] = locus YKR026C, strain gcn3, stronger effect = lower value
[54] = locus YKR091W, strain srl3, stronger effect = lower value
[55] = locus YLL001W, strain dnm1, stronger effect = lower value
[56] = locus YLL026W, stronger effect = lower value
[57] = locus YLL041C, strain sdh2, stronger effect = lower value
[58] = locus YLR027C, strain aat2, stronger effect = lower value
[59] = locus YLR113W, strain HOG1, stronger effect = lower value
[60] = locus YLR221C, strain rsa3, stronger effect = lower value
[61] = locus YLR258W, strain gsy2, stronger effect = lower value
[62] = locus YLR262C, strain YPT6 (second series), stronger effect = lower value
[63] = locus YLR320W, strain mms22, stronger effect = lower value
[64] = locus YLR342W, strain FKS1, stronger effect = lower value
[65] = locus YLR357W, strain rsc2, stronger effect = lower value
[66] = locus YLR370C, strain arc18, stronger effect = lower value
[67] = locus YLR384C, strain iki3, stronger effect = lower value
[68] = locus YML120C, strain ndi1, stronger effect = lower value
[69] = locus YMR058W, strain fet3, stronger effect = lower value
[70] = locus YMR125W, strain sto1, stronger effect = lower value
[71] = locus YMR129W, stronger effect = lower value
[72] = locus YMR205C, strain PFK2, stronger effect = lower value
[73] = locus YMR231W, strain pep5, stronger effect = lower value
[74] = locus YNL071W, strain lat1, stronger effect = lower value
[75] = locus YNL183C, strain NPR1, stronger effect = lower value
[76] = locus YNL209W, strain ssb2, stronger effect = lower value
[77] = locus YNL248C, strain rpa49, stronger effect = lower value
[78] = locus YNL322C, strain KRE1 (second series), stronger effect = lower value
[79] = locus YNR049C, strain mso1, stronger effect = lower value
[80] = locus YOR001W, strain rrp6, stronger effect = lower value
[81] = locus YOR070C, strain gyp1, stronger effect = lower value
[82] = locus YOR080W, strain dia2, stronger effect = lower value
[83] = locus YOR083W, strain WHI5, stronger effect = lower value
[84] = locus YOR106W, strain vam3, stronger effect = lower value
[85] = locus YOR231W, strain MKK1, stronger effect = lower value
[86] = locus YOR265W, strain rbl2, stronger effect = lower value
[87] = locus YOR270C, strain vph1, stronger effect = lower value
[88] = locus YOR290C, strain snf2, stronger effect = lower value
[89] = locus YPL051W, strain arl3, stronger effect = lower value
[90] = locus YPL078C, strain atp4, stronger effect = lower value
[91] = locus YPL106C, strain sse1, stronger effect = lower value
[92] = locus YPL240C, strain hsp82, stronger effect = lower value
[93] = locus YPL256C, strain CLN2, stronger effect = lower value
[94] = locus YCL061C, strain MRC1, stronger effect = lower value
[95] = locus YJR075W, strain HOC1, stronger effect = lower value

Measured: normalized growth

O=C(O)CC(O)(CC(=O)O)C(=O)O
inactive: [1] 1 | [2] 1.01 | [3] 1 | [4] 1.01 | [5] 1 | [6] 1.01 | [7] 1.01 | [8] 1.01 | [9] 1 | [10] 1.01 | [11] 0.997 | [12] 1.01 | [13] 1.02 | [14] 1.01 | [15] 1.01 | [16] 0.998 | [17] 1.03 | [18] 1 | [19] 1 | locus YDR195W, strain ref2 1.05 | [20] 0.994 | [21] 1 | [22] 1.01 | [23] 0.966 | [24] 0.998 | [25] 1.01 | [26] 1 | [27] 1.02 | [28] 1.01 | [29] 1.01 | [30] 1.05 | [31] 1.02 | [32] 1.01 | [33] 0.999 | [34] 1.01 | [35] 1.02 | [36] 0.997 | [37] 1 | [38] 1.01 | [39] 0.979 | [40] 0.995 | [41] 0.993 | [42] 1.01 | [43] 1.02 | [44] 1.02 | [45] 1.03 | [46] 1.03 | [47] 1.01 | [48] 1 | [49] 1.03 | [50] 1.01 | [51] 0.953 | [52] 1.01 | [53] 1.01 | [54] 1.01 | [55] 1.01 | [56] 0.999 | [57] 1.01 | [58] 1 | [59] 1.02 | [60] 0.988 | [61] 1.01 | [62] 1.02 | [63] 0.998 | [64] 1.02 | [65] 1 | [66] 0.982 | [67] 1.01 | [68] 1.01 | [69] 1.01 | [70] 1.02 | [71] 1.01 | [72] 1.01 | [73] 1.01 | [74] 1 | [75] 0.98 | [76] 0.998 | [77] 1.01 | [78] 1 | [79] 1 | [80] 1.04 | [81] 1.01 | [82] 1.02 | [83] 1.02 | [84] 1.02 | [85] 0.985 | [86] 1.01 | [87] 0.988 | [88] 0.99 | [89] 1.01 | [90] 1.03 | [91] 1.01 | [92] 1 | [93] 0.968

CCCCC[C@H](CC(=O)O)C(=O)O
inactive: [39] 1.04 | [40] 1.03 | [44] 1.04 | [51] 1.03 | [59] 0.945 | [75] 0.989 | [85] 1.05 | [93] 1.02

CCCCCCCCCCCCCCC(C(=O)O)C(O)(CC(=O)OC)C(=O)O (configuration not stated)
active: [37] 1.62 [resistant] | [46] 0.869 | [69] 0.9 | [87] 1.45 [resistant]
inactive: [1] 1.04 | [2] 0.997 | [3] 1 | [4] 0.97 | [5] 0.955 | [6] 0.967 | [7] 0.999 | [8] 0.986 | [9] 0.988 | [10] 1 | [11] 1.01 | [94] 0.986 | [12] 1.02 | [13] 1.02 | [14] 0.987 | [15] 0.985 | [16] 1.02 | [17] 1.07 | [18] 0.999 | [19] 0.996 | locus YDR195W, strain ref2 1.03 | [20] 0.994 | [21] 1.01 | [22] 0.977 | [23] 0.857 | [24] 0.98 | [25] 1 | [26] 1.01 | [27] 1 | [28] 1 | [29] 0.964 | [30] 0.981 | [31] 1.08 | [32] 0.981 | [33] 0.958 | [34] 1 | [35] 0.987 | [36] 0.966 | [38] 0.994 | [39] 0.973 | [40] 1 | [41] 0.927 | [42] 1.01 | [43] 1 | [44] 0.952 | [45] 0.976 | [47] 1.01 | [48] 0.979 | [49] 0.976 | [50] 0.995 | [51] 0.898 | [52] 0.99 | [53] 0.999 | [54] 1.01 | [55] 0.992 | [56] 0.997 | [57] 1.01 | [58] 0.969 | [59] 1.02 | [60] 0.947 | [61] 1 | [62] 0.986 | [63] 0.996 | [64] 1 | [65] 0.926 | [66] 1.01 | [67] 1 | [68] 1.02 | [70] 1.01 | [71] 1.01 | [72] 1.04 | [73] 0.941 | [74] 1.02 | [75] 0.871 | [76] 1.01 | [77] 0.996 | [78] 1.02 | [79] 0.999 | [80] 0.981 | [81] 0.985 | [82] 0.994 | [83] 0.967 | [84] 0.982 | [85] 1.02 | [86] 1 | [88] 1.04 | [89] 0.95 | [90] 0.996 | [91] 0.976 | [92] 1 | [93] 0.999

CCCC(CC(=O)O)(C(=O)O)c1ccccc1 (configuration not stated)
inactive: locus YAL013W, strain DEP1, stronger effect = lower value 1.01 | locus YBR229C, strain ROT2, stronger effect = lower value 1 | [94] 1.01 | locus YDL101C, strain DUN1, stronger effect = lower value 1.01 | locus YDR150W, strain NUM1, stronger effect = lower value 1 | locus YEL061C, strain CIN8, stronger effect = lower value 1.01 | locus YGR078C, strain PAC10, stronger effect = lower value 1 | locus YGR229C, strain SMI1, stronger effect = lower value 1.01 | [39] 1.12 | locus YHR087W, strain rtc3, stronger effect = lower value 1 | locus YJR043C, strain POL32, stronger effect = lower value 1.01 | [95] 1 | locus YLR039C, strain RIC1, stronger effect = lower value 1.03 | locus YLR058C, strain SHM2 (second series), stronger effect = lower value 1.01 | locus YLR085C, strain ARP6, stronger effect = lower value 1.05 | locus YLR262C, strain YPT6, stronger effect = lower value 1.02 | locus YML094W, strain GIM5, stronger effect = lower value 1.02 | locus YMR219W, strain ESC1, stronger effect = lower value 1.01 | locus YMR263W, strain SAP30, stronger effect = lower value 1 | locus YNL153C, strain GIM3, stronger effect = lower value 1 | locus YNL298W, strain CLA4 (second series), stronger effect = lower value 1.03 | locus YNL322C, strain KRE1, stronger effect = lower value 0.998 | locus YNR030W, strain Alg12, stronger effect = lower value 1.01 | locus YPL055C, strain LGE1, stronger effect = lower value 1.06 | locus YPL241C, strain CIN2, stronger effect = lower value 1.02 | locus YPR135W, strain CTF4, stronger effect = lower value 1.06

CCCCCC(O)CCCC(=O)O (configuration not stated)
inactive: locus YAL040C, strain CLN3, stronger effect = lower value 1.02 | locus YCL061C, strain MRC1 (second series), stronger effect = lower value 1.01 | locus YDR363W, strain ESC2, stronger effect = lower value 1.01 | locus YER002W, strain NOP16, stronger effect = lower value 1.03 | [95] 1.02 | locus YNL175C, strain NOP13, stronger effect = lower value 1.02 | locus YNL197C, strain WHI3, stronger effect = lower value 1.05 | locus YNL224C, strain SQS1, stronger effect = lower value 0.991 | locus YOR083W, strain WHI5 (second series), stronger effect = lower value 1.06
